The values that follow come from ChEMBL document CHEMBL1201862, “PubChem BioAssay data set” (2004).

Out of some 400,000 compounds screened, about 2,100 (0.53%) were called active. Roughly 14% stayed inconclusive and do not appear here. How the calls were made is not given here. The full list was thinned out, with actives kept by preference.

Ataxin-2 (Homo sapiens), sequence (Q99700 whole entry): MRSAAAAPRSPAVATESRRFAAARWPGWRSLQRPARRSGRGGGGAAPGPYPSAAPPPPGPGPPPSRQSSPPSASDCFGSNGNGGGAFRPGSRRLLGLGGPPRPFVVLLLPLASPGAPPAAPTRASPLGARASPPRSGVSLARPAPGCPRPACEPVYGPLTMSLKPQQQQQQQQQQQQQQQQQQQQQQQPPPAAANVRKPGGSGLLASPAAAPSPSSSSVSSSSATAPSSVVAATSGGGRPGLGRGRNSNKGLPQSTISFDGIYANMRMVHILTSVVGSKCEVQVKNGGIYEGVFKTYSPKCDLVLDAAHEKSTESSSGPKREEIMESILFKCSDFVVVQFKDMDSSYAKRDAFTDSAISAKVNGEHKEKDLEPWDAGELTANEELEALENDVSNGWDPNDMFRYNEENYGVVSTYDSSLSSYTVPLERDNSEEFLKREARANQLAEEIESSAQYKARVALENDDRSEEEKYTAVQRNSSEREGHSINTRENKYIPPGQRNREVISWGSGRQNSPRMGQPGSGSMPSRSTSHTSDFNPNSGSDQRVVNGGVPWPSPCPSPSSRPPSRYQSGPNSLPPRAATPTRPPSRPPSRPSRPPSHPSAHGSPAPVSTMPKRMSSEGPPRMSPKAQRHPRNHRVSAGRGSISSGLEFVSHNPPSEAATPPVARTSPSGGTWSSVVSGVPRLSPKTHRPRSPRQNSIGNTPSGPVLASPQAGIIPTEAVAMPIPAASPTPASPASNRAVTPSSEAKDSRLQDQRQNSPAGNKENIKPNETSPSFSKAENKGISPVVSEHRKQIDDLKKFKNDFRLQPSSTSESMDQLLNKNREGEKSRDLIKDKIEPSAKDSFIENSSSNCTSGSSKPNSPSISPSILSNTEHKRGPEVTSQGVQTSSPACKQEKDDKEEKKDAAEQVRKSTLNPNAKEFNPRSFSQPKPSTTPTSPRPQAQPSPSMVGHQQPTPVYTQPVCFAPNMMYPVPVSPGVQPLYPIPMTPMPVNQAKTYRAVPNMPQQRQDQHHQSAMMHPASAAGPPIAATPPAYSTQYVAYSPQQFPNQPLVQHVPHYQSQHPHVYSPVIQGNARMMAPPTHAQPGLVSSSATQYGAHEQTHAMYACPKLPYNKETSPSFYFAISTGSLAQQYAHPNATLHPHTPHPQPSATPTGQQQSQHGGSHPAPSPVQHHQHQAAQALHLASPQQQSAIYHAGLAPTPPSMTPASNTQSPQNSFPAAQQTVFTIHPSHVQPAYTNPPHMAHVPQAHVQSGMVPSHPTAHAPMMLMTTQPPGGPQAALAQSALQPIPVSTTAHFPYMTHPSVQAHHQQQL

This experiment addresses Ataxin-2 (Homo sapiens) (UniProt Q99700). Kind of experiment: qHTS for Inhibitors of ATXN expression. Type of experiment: functional. Background: Quantitative high-throughput screening tests each substance at several concentrations.
Take `CCOc1ccc(C(=O)/C=C/c2cn(CC(O)CN3CCc4ccccc43)c3ccccc23)cc1` (stereo not given): the Potency entry was “inactive”.
The entry for `CCCO/C(O)=C1\C(C)=NC2=C(C(=O)CC(C)(C)C2)C1c1cccnc1` (stereo not given) is “inactive”.
On to `O=S(=O)(Nc1cc2nc3ccccc3nc2n1Cc1ccccc1)c1ccc(Cl)cc1`, for which the Potency result is “inactive”.
On to `COc1cc(/C=C/c2sc3ccccc3[n+]2CCCS(=O)(=O)[O-])ccc1O`, for which the Potency was 18.9 µM (active).
`CN1C(=O)/C(=N\C2CCCCC2)c2c3ccccc3c(O)c3cccc1c23`: the Potency result is “inactive”.
`Nc1c(C(=O)Nc2cccc(Cl)c2Cl)sc2nc(-c3cccnc3)ccc12`: the Potency entry was “inactive”.
For the molecule `CN(CC(=O)Nc1ccc(Cl)cc1)C(=O)COc1ncnc2ccccc12`, the Potency result is “inactive”.
Take `ClC1(Cl)CC1CSc1nc2ccccc2[nH]1` (stereo not given): the Potency result was “inactive”.
The entry for `Nc1nnnn1/N=C/c1cc(Cl)ccc1O` is “inactive”.
As to `COc1ccc2c(c1)CCc1cn3ncc(C#N)c3nc1-2`, the Potency result was “inactive”.
Turning to `CCOC(=O)COc1ccccc1/C=C\[N+](=O)[O-]`, the Potency is 6.31 µM (active).
Turning to `CCOC(=O)c1ccc(N2CCOCC2)c(NC(=O)c2ccc3c(c2)OCO3)c1`, the Potency result was “inactive”.
Take `COc1cccc2sc(N(CCCN(C)C)C(=O)C(c3ccccc3)c3ccccc3)nc12`: the Potency is 39.8 µM (active).
In the case of `Cc1coc2c1C(=O)C(=O)c1c-2ccc2c(C)cccc12`, the Potency was 10 µM (active).
The figure for `COc1ccc(-c2cc(CNC(=O)CCl)on2)cc1` is 15.8 µM (active); for `C/N=C1\C(=O)c2ccccc2C(O)=C1N(C(C)=O)c1ccc(Br)cc1` it is 14.1 µM (active); for `O=C1NC[C@H](Cc2ccccc2)N(C[C@@H]2CCCN2C[C@H](Cc2ccccc2)N2C[C@H](Cc3ccccc3)N(CC3CCCCC3)C(=O)C2=O)C1=O` it is 39.8 µM (active).
The result for `CCNc1nc(NCC)nc(N/N=C(\C)c2ccc(OC)cc2)n1` reads “inactive”; that for `COc1ccc(S(=O)(=O)N2CCN(C(=O)c3cc4c(s3)CCCC4)CC2)cc1`, “inactive”; that for `O=C(c1cn(-c2ccccc2)nc1-c1cccnc1)N1CCN(S(=O)(=O)c2ccccc2F)CC1`, “inactive”.
The result for `O=c1nc2c(O)cccn2c2c1c(O)nc1ccccc12` reads “inactive”; that for `Cc1c(CCC(=O)NCCCN2CCCC2=O)c(=O)oc2cc(O)ccc12`, “inactive”; that for `CC(C)c1ccc(-n2nc3ccc(N)cc3n2)cc1`, “inactive”.
Turning to `CCc1cccc2cc3c(N)c(C(=O)Nc4ccc(S(=O)(=O)N5CCCC5)cc4)sc3nc12`, the Potency entry was “inactive”.
For the molecule `N=C1NC(=O)/C(=C/c2ccc(Br)cc2)S1`, the Potency result was “inactive”.
On to `COCCCC1CCN(C(=O)C2CCC(=O)N(CCCc3ccccc3)C2)CC1` (stereo not given), for which the Potency entry is “inactive”.
The entry for `CC(=O)Nc1ccc2nc3c(=O)n(C)c(=O)n(C)c3nc2c1` is “inactive”; for `O=C(N/N=C/c1sc(N2CCOCC2)nc1-c1ccccc1)c1ccccc1Cl` it is “inactive”; for `O=C(Nc1ccccc1)c1cc(S(=O)(=O)Nc2cccnc2)ccc1Cl` it is “inactive”.
The entry for `Cc1sc2c(c1C)C(O)=C(/C=N/c1ccccn1)S(=O)(=O)N2C` is “inactive”; for `CC(=O)Nc1cc(-c2cccc(NS(C)(=O)=O)c2)cn2c(-c3cccc(C(F)(F)F)c3)cnc12` it is 35.5 µM (active).
The entry for `CCCNC(=O)c1cnn2c(C(F)F)cc(-c3ccccc3)nc12` is “inactive”; for `O=C(OCCC12CC3CC(CC(C3)C1)C2)c1ccc(NCc2cc(O)ccc2O)cc1` it is 10 µM (active); for `O=c1oc2ccccc2cc1-c1nc2c(s1)CCCC2` it is “inactive”.
In the case of `COc1ccc([N+](=O)[O-])c(S(=O)(=O)c2ccc(Cl)cc2)n1`, the Potency was 14.1 µM (active).
The result for `CCCCn1c(-c2cccc(C)c2)nc2cc3nc(O)c(C(C)C)nc3cc21` reads 31.6 µM (active); that for `Cn1c(=O)n(Cc2ccc(Br)cc2)c2ccccc21`, “inactive”.
The entry for `CC(C)Cn1c(N)c(C(=O)COC(=O)c2cc3ccccc3cc2O)c(=O)n(C)c1=O` is “inactive”; for `Cc1[nH]c2ccccc2c1C1=CC(=O)C=CC1=O` it is 39.8 µM (active); for `CCOc1cc(CNCCc2ccc(S(N)(=O)=O)cc2)ccc1OCC(=O)NC(C)(C)C` it is 39.8 µM (active).
For the molecule `OC(c1cc(C(F)(F)F)nc2c(C(F)(F)F)cccc12)C1CCCCN1` (stereo not given), the Potency is 20 µM (active).
For the molecule `Cc1nc(N2CCN(c3ccccc3F)CC2)nc(O)c1C`, the Potency result is “inactive”.
Take `O=C1c2ccc(Cl)cc2S(=O)(=O)c2cccc(C(=O)N3CCC(Cc4ccccc4)CC3)c21`: the Potency is 31.6 µM (active).
In the case of `COC(=O)[C@]12CCCCC=C1N(Cc1cccc3ccccc13)C(=O)[C@H](CC(=O)N1CCN(C(=O)c3ccco3)CC1)C2`, the Potency is 22.4 µM (active).
The result for `Cc1cc(C)c2c(N)c(C(=O)c3ccccc3)sc2n1` reads “inactive”; that for `CC1C(=O)N2CCCc3cc(NC(=O)CC(C)(C)C)cc1c32` (stereo not given), “inactive”; that for `CC1(Cc2ccccc2Cl)C(=O)Nc2cc(-c3ccccc3Cl)ccc21` (stereo not given), 39.8 µM (active).
The result for `Cc1ccc(C(=O)OCC(=O)Nc2nc(-c3ccccc3)cs2)cc1NC(=O)c1ccco1` reads “inactive”; that for `C#CCOCCOCCOCCNc1nc(N2CCN(C(=O)CCCCCCCCCCNC(=O)[C@H](CCCCN)n3cc(C)nn3)CC2)nc(N2CCN(C(=O)CCCCCCCCCCNC(=O)[C@@H]([C@H](C)O)n3cc(C)nn3)CC2)n1`, 22.4 µM (active).
On to `CC(C)C[C@H]1CNC(=S)N1C[C@H]1CCCN1C[C@H](Cc1ccc(O)cc1)N1C[C@H](Cc2ccc(O)cc2)N(CCc2ccccc2)C1=S`, for which the Potency was 15.8 µM (active).
`Cc1ccnc2c1ccc1c(C)ccnc12`: the Potency was 5.32 µM (active).
The result for `CCOC(=O)C1C(=O)C=C(c2ccc(NS(C)(=O)=O)cc2)CC1c1ccco1` (stereo not given) reads “inactive”.
The entry for `COc1ccc(CC(=O)Nc2ccc3nc(Nc4cccc(Cl)c4)cc(C)c3c2)cc1OC` is “inactive”; for `CC1CCc2cc(F)ccc2N1C(=O)CSc1n[nH]c2c3cc(F)ccc3nc-2n1` (stereo not given) it is 22.4 µM (active); for `O=[N+]([O-])c1ccc(CSc2ncnc3ccccc23)cc1` it is “inactive”.
The result for `CC(C(=O)Nc1nc(-c2ccc(F)c(F)c2)cs1)N1C(=O)C2CC=CCC2C1=O` (stereo not given) reads “inactive”; that for `O=C(Nc1ccccc1)Nc1nc(-c2ccc(F)c(F)c2)cs1`, “inactive”; that for `CCN(Cc1ccccc1)C(=O)CSc1ccccc1C(=O)O`, “inactive”.
For the molecule `Cc1cc(C)c2c(N)c3ccccc3nc2n1`, the Potency result was “inactive”.
The result for `COCCNC(=O)c1ccc(Cn2c(SCC(N)=O)nc3ccccc3c2=O)cc1` reads “inactive”.
Turning to `COC(=O)c1ccc(/C=N/Nc2nc(C)c(C)s2)cc1`, the Potency entry is “inactive”.
Take `CCOC(=O)N1C(=O)[C@@](c2ccc(Cl)cc2)(C(C)C)N1C(=O)OCC`: the Potency was 31.6 µM (active).
The entry for `COc1ccc(NC(=O)CN2CCN(c3ccccc3)CC2)cc1` is “inactive”; for `Cc1cc(-n2c(=O)c(C#N)cc3c(=O)n4ccccc4nc32)no1` it is “inactive”.
On to `Cc1ccccc1NC(=O)c1cc2c(=O)n3cccc(C)c3nc2s1`, for which the Potency entry was “inactive”.
